# Experimental data from PubChem BioAssay (NCI).
# The panel holds about 83,000 compounds, 20% with a hit somewhere; the sample as a whole holds those more often.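 A percent growth of 40 corresponds to 60% growth inhibition; 0 means no net growth; -100 means all cells died. Active threshold: below 10.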 Values without a mark were called inactive. The source made the active and inactive calls.
# System: A498 renal
# Test: NCI-60 one-dose screen, 48 h (100 = growth as untreated, 0 = no growth, -100 = all killed)
# Conditions: 10 µM unless noted
# Description: Growth inhibition of the A498 human tumor cell line is measured as a screen for anti-cancer activity. Cells are grown in 96 well plates and exposed to the test compound for 48 hours. Compounds are tested at a single concentration, which is 10^-5 M for most compounds. The reported endpoint is percent growth (GI% or GIPRCNT), where numbers from 0 - 100% represent growth inhibition, and numbers from -100% - 0 represent cell death. For example, a value of 40 represents 60% growth inhibition. A value of 0 means no net growth occurred over the course of the experiment. A value of -40 indicates 40% of cells at the beginning of the experiment died by the end of the experiment. A value of -100 means all cells are dead at the end of the experiment.
# NCI-60 Human Tumor Cell Lines Screen was performed using the standard one-dose NCI protocol, which is described in more detail at https://dtp.cancer.gov/discovery_development/nci-60/default.htm.
# Compounds with GIPRCNT values below 10 were considered active. Activity score was based on GIPRCNT using the following formula: […]
# Score is 0 for GIPRCNT values of 100 or above, 50 for GIPRCNT values of 0, and 100 for GIPRCNT values of -100.
row,SMILES,growth
1,Nc1nc(-c2ccc(F)cc2)cc(-c2cnn(-c3ccccc3)n2)n1,85.9%
2,Cc1ccc(Nc2nc(N)nc(Nc3ccc4ccccc4c3)n2)cc1,17.6%
3,C=C1CC[C@@H]2[C@](C)(COC(C)=O)[C@H](OC(C)=O)CC[C@@]2(C)[C@@H]1CC(NCc1ccc(F)cc1)C1=CCOC1=O (stereo not given in full),51.7%
4,COc1ccc(-c2cn3c(-c4ccc(OC)cc4)cnc3c(Oc3ccc4c(C)cc(=O)oc4c3)n2)cc1,52.4%
5,Oc1ccc2c(=S)cc(-c3ccc(Br)cc3)oc2c1O,53.9%
6,O=C(CCN1CCOCC1)Nc1ccc(Cn2nnc3c2C(=O)c2nnn(Cc4ccc(NC(=O)CCN5CCOCC5)cc4)c2C3=O)cc1,71.8%
7,Cc1ccc(/C=C2\Oc3cc(OCC(=O)c4ccc(Cl)cc4)ccc3C2=O)cc1,113%
8,C/C(=C(/c1ccc(O)cc1)c1ccc(OCCN(C)C)cc1)c1ccccc1,102%
9,CSc1nc(NCCCNc2ccnc3cc(Cl)ccc23)cc(-c2ccccc2)n1,40.2%
10,N#Cc1c2c(nc3n[nH]c(N)c13)CCCC2,121%
11,O=C(Nc1ccc(F)cc1)Nc1ccc(CCO)cc1,85.9%
12,Cc1noc(C)c1-c1cc(O)cc(C(O)c2ccccc2)c1 (stereo not given),-3.34% (active)
13,O=C1c2cc3c(cc2-c2c1c1cc(Cl)c(Cl)cc1c(=O)n2C[C@H](O)CO)OCO3,-73.3% (active)
14,CCOC(=O)c1c2ncccc2n2c(=O)n(-c3ccc(Cl)cc3)nnc12,106%
15,Nc1c(C(=O)Nc2ccccc2)sc2nc3c(cc12)CN(CCc1ccccc1)CC3,91.3%
16,O=C1Nc2ccccc2C12CC(c1ccc(Cl)cc1)=NN2 (stereo not given),99.6%
17,CC(=O)C1=C(O)C=C2Oc3c(C(=O)/C=C/c4ccccc4)c(O)c(C)c(O)c3[C@]2(C)C1=O,14.3%
18,COc1ccc(/C=C2\N=C3Sc4cc(Cl)ccc4C(=O)N3C2=O)cc1,108%
19,Cc1cc(Nc2nc(-c3cccnc3)nc3ccccc23)n[nH]1,-19.7% (active)
20,O=C(/C=C\c1cccc([N+](=O)[O-])c1)c1ccccc1,91.4%

row,SMILES,growth
1,O=[N+]([O-])c1cccc(-c2nc3sccn3c2-c2ccnc(NCCCNS(=O)(=O)c3ccc(Br)cc3)n2)c1,52.8%
2,Cc1cc(Nc2nc(N3CCNCC3)nc3ccccc23)n[nH]1,45.3%
3,COc1ccc(C(=O)/C=C/c2c(Cl)c3c(c(OC)c2Cl)OCC(=O)N3)cc1,83.5%
4,O=C1c2cccnc2C(=O)c2c1c(C(=O)OCCN1CCCCC1)c1ccccn21,47.3%
5,Nc1cc2nc3ccccc3sc-2cc1=O,106%
6,NC(=S)N/N=C/c1cc(-c2cccc(N)c2)ccn1,37.3%
7,CC(C)c1c(C(=O)Nc2ccccc2)c(-c2ccccc2)c(-c2ccc(F)cc2)n1CC[C@@H]1CC=CC(=O)O1,73.7%
8,OC(c1cccc(C(F)(F)F)c1)c1cnccc1NC1CCCCCC1 (stereo not given),50.3%
9,CCCCCCCCCCCCCCCCCCNC(=O)[C@H]1CSC(c2ccc(OC)c(F)c2)N1 (stereo not given in full),64.9%
10,CCN(CC)CCCC(C)Nc1ccnc2c(OC)cccc12 (stereo not given),135%
11,COc1ccc(CCN2CCCn3c2nc2ccccc2c3=O)cc1,-3.97% (active)
12,O=C1Nc2ccc(Br)cc2C12CC(c1ccccc1)=NN2 (stereo not given),46.4%
13,COc1ccc(-n2c(C)nc3c(c(C)nn3-c3ccccc3)c2=O)cc1,-27.8% (active)
14,C=C1CCC2C3(C)COC(C)(C)OC3CCC2(C)C1C/C=C1/C(=O)OCC1OC(C)=O (stereo not given),116%
15,O=[N+]([O-])c1cccc(-c2nc3sccn3c2-c2ccnc(NCCCNS(=O)(=O)c3ccc(F)cc3)n2)c1,29.7%
16,CCOC(=O)/C=C/C(=O)[C@H](CC(C)C)NC(=O)[C@H](Cc1ccccc1)NC(=O)OCc1ccccc1,77.6%
17,COc1ccc(C/C(C)=C(\c2ccc(OCCN3CCCCCC3)cc2)c2ccc(OC(=O)C3CCCCC3)cc2)cc1,80.4%
18,CCCCCCCCOC(=O)CC[C@@H](C)[C@H]1CC[C@H]2[C@@H]3[C@H](OC(=O)CCN)C[C@@H]4C[C@H](OC(=O)CCN)CC[C@]4(C)[C@H]3C[C@H](OC(=O)CCN)[C@]12C,131%
19,CN1CCN(Cc2ccc(NC(=O)c3[nH]ncc3Nc3ccnc4ccsc34)cc2)CC1,17%
20,Cc1cc2cc3cc(C)c(N(C)C)cc3nc2cc1N(C)C,52.8%
